We go through 38 compounds from PubChem BioAssay (NCI).

About 83,000 compounds went through this panel and 20% of them were active in at least one assay; those are over-represented in the sample as a whole.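 A percent growth of 40 corresponds to 60% growth inhibition; 0 means no net growth; -100 means all cells died. Active threshold: below 10.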 Values without a mark were called inactive. Active and inactive are the calls of the source.

In the first experiment the test system is RPMI-8226 leukemia. In words: NCI-60 one-dose screen, 48 h (100 = growth as untreated, 0 = no growth, -100 = all killed). The settings on record: 10 µM unless noted.
For `O=C(c1ccccc1)C(c1c[nH]c2ccccc12)c1c[nH]c2ccccc12`, the growth was 20.6%.
On to `CC1(C)CC[C@]2(C(=O)Nc3ccc(Br)cc3)CC[C@]3(C)C(=CCC4[C@@]5(C)C[C@@H](O)[C@H](O)[C@@](C)(CO)C5CC[C@]43C)C2C1` (some centres undefined), for which the growth is -33.5% (active).
The same measure, in the same setting: the result for `CC(/C=C1\SC(=S)N(CCCC(=O)NC(CC(C)C)C(=O)O)C1=O)=C\c1ccccc1` (centres undefined) reads 77.6%.
Still for that read-out and setting: the result for `Cn1cc(-c2cc(N)n3nc(-c4cn(C)c5ccccc45)cc3n2)c2cc(Br)ccc21` reads 0.257% (active); that for `Cc1ccc(NCC(=O)Cn2cc(COc3ccc(C=Nc4cnc5ccccc5c4)cc3)nn2)cc1`, 110%; that for `Cc1ccc([C@H]2C(C(=O)c3ccc(Cl)cc3)C3(N[C@@H]2c2ccccc2)C(=O)Nc2ccc(Cl)cc23)cc1` (some centres undefined), 32.4%.
The same measure, in the same setting: the result for `Cc1cc2nc3c4ccccc4n(CCNCCN(C)C)c3nc2cc1C` reads -25.9% (active).
As to `Cc1ccccc1[C@H]1C(C(=O)c2ccc(Cl)cc2)C2(N[C@@H]1c1ccccc1)C(=O)Nc1ccc(Br)cc12` (some centres undefined), the growth was -10.5% (active).
The same measure, in the same setting: to `CC(C)c1sc(NC(=O)c2cc(NC(=O)c3cc(NC(=O)c4cscn4)cn3C)cn2C)nc1C(=O)NCCCN(C)C` belongs 94.5%.
For `CC(=O)OC[C@@]1(C)C2CC[C@]3(C)C(CC=C4C5CC(C)(C)CC[C@]5(C(=O)Nc5ccc(C)cc5)CC[C@]43C)[C@@]2(C)C[C@@H](OC(C)=O)[C@@H]1OC(C)=O` (some centres undefined), the growth was 13.8%.
The same measure, in the same setting: to `O=C1CC(Sc2n[nH]c(-c3ccncc3)n2)C(=O)N1c1ccc(Br)cc1` (centres undefined) belongs 94.1%; to `COc1cc2c3c(n(CCCN4CCC[C@@H]4CO)c(=O)c2cc1OC)-c1cc2c(cc1C3=O)OCO2`, -28.4% (active); to `C=C1CCC2C3(C)COC(c4ccc(F)cc4)OC3CCC2(C)C1C/C=C1/C(=O)OCC1O` (centres undefined), 6.7% (active).
The same measure, in the same setting: the result for `Cc1sc(C(NC(=O)OCCn2c([N+](=O)[O-])cnc2C)C(F)(F)Cl)nc1-c1ccc(OC(F)(F)F)cc1` (centres undefined) reads 2.36% (active); that for `CC1[C@H]2[C@H](C[C@H]3[C@@H]4CC=C5c6sc(Nc7ccccc7F)nc6CC[C@]5(C)[C@H]4CC[C@@]32C)O[C@]12CC[C@@H](C)CO2` (some centres undefined), -16.2% (active).
In the case of `O=C(c1ccccc1)c1ccc2nc(-c3cccc(Cl)c3)[nH]c2c1`, the growth is 114%.
With `OCNc1ccc(-n2cnc3cc(-c4ccc(O)cc4)ccc32)cc1C(F)(F)F`, the growth was 24.1%.
On the same count and under the same terms, the result for `CCOC(=O)C(N=Nc1ccc(S(=O)(=O)N=C(N)N)cc1)C(C)=O` (centres undefined) reads 98.5%; that for `CCOC(=O)/C=C/c1cccc2c1C(=O)NC(C)(c1cc3cc(Cl)ccc3oc1=O)N2` (centres undefined), 17.7%.
Take `C#CCOc1cc(N(CC)CC)ccc1C(C(=O)NC(C)(C)C)N(C(=O)C1CCc2cc(F)ccc2O1)c1ccc(Br)cc1` (centres undefined): the growth is 44.7%.
Still for that read-out and setting: to `CCCCCCCCc1ccc(C(=O)Nc2ccc(C)cc2C(=O)O)cc1C` belongs 82.7%.
Same read-out and setting: the result for `C#CCOc1cc(N(CC)CC)ccc1C(C(=O)NC(C)(C)C)N(C(=O)C1CCc2cc(F)ccc2O1)c1ccc(F)c(Cl)c1` (centres undefined) reads 38.3%.
On the same count and under the same terms, to `CCOC(=O)C1=C(N)N(c2ccccc2)C2=C(C(=O)CC(C)(C)C2)C1c1ccc([N+](=O)[O-])cc1` (centres undefined) belongs 82.6%; to `C=C1CC[C@@H]2[C@]3(C)COC(c4ccccc4)O[C@@H]3CC[C@@]2(C)[C@@H]1C/C=C1/C(=O)OCC1OC(C)=O` (some centres undefined), -42.4% (active); to `C#C[C@]1(O)CC[C@H]2[C@@H]3CC=C4c5sc(-c6ccc([N+](=O)[O-])cc6)nc5CC[C@]4(C)[C@H]3CC[C@@]21C`, -10.7% (active).
Take `CN1CCN(/C(=N\c2sc(-c3ccccc3)nc2-c2ccccc2)c2ccccc2)CC1`: the growth is 34.6%.
On the same count and under the same terms, the result for `N=C1N=C(SCc2nc3ccccc3[nH]2)NC(=O)/C1=C/c1ccc(Cl)cc1` reads 96.9%.
For `C/C(=N\N=C1/C(=O)Nc2ccc(Cl)cc21)c1ccc2c(c1)Nc1ccccc1S2`, the growth was 10.8%.
The same measure, in the same setting: the result for `Cc1cccc(NC(=O)CN2CCN(c3ncnc4c3cnn4-c3ccccc3)CC2)c1` reads 75.2%; that for `CN(C)CCOc1ccc(C(=O)C2[C@H](c3ccc(Cl)cc3)[C@@H](c3ccccc3)NC23C(=O)Nc2ccccc23)cc1` (some centres undefined), 49.7%.
Same read-out and setting: the result for `COc1ccc2[nH]cc(-c3nnc(N)nc3-c3cn(C)c4ncc(Br)cc34)c2c1` reads 74.5%.

The subject of the next experiment is OVCAR-8 ovarian. Described as above. The settings on record: 10 µM unless noted.
Consider `COc1c(F)ccc(C(=O)Nc2ccc3nc(NC(=O)C4CCCN(S(=O)(=O)C5CC5)C4)sc3c2)c1F` (centres undefined), for which the growth was 36.4%.
Turning to `CCOC(=O)C1=C(N)N(c2ccccc2)C2=C(C(=O)CC(C)(C)C2)C1c1ccc(N2CCOCC2)cc1` (centres undefined), the growth is 97.1%.
As for `OCC1(CCCc2ccccc2)CCCN(c2nccc3ccccc23)C1` (centres undefined), the growth was 23.1%.
Still for that read-out and setting: the result for `COc1ccc(/C=N/NC(=O)Cn2nc(Cc3ccc(OC)cc3)c3onc(C)c3c2=O)cc1` reads 45%; that for `O=[N+]([O-])c1ccc(/C=C/c2nc3ccccc3n3c(=S)[nH]nc23)cc1`, 83%; that for `COC(=O)/C=C/c1cccc2c1C(=O)NC(C)(c1cc3ccccc3oc1=O)N2` (centres undefined), 66.9%.
In the case of `CCN(CC)c1ccc(/C=N/Nc2nc(-c3ccc(Br)cc3)cs2)c(O)c1`, the growth is 81.6%.
On the same count and under the same terms, to `O=C(c1ccccc1)C(c1c[nH]c2ccccc12)c1c[nH]c2ccccc12` belongs 64.4%; to `CC1(C)CC[C@]2(C(=O)Nc3ccc(Br)cc3)CC[C@]3(C)C(=CCC4[C@@]5(C)C[C@@H](O)[C@H](O)[C@@](C)(CO)C5CC[C@]43C)C2C1` (some centres undefined), 25.6%.
Still for that read-out and setting: to `CC(/C=C1\SC(=S)N(CCCC(=O)NC(CC(C)C)C(=O)O)C1=O)=C\c1ccccc1` (centres undefined) belongs 87.5%; to `Cn1cc(-c2cc(N)n3nc(-c4cn(C)c5ccccc45)cc3n2)c2cc(Br)ccc21`, -91.9% (active).
The same measure, in the same setting: to `Cc1ccc(NCC(=O)Cn2cc(COc3ccc(C=Nc4cnc5ccccc5c4)cc3)nn2)cc1` belongs 103%.
Consider `Cc1ccc([C@H]2C(C(=O)c3ccc(Cl)cc3)C3(N[C@@H]2c2ccccc2)C(=O)Nc2ccc(Cl)cc23)cc1` (some centres undefined), for which the growth was 59.3%.
Still for that read-out and setting: to `Cc1cc2nc3c4ccccc4n(CCNCCN(C)C)c3nc2cc1C` belongs 24.2%.
The same measure, in the same setting: to `Cc1ccccc1[C@H]1C(C(=O)c2ccc(Cl)cc2)C2(N[C@@H]1c1ccccc1)C(=O)Nc1ccc(Br)cc12` (some centres undefined) belongs 2.36% (active); to `CC(C)c1sc(NC(=O)c2cc(NC(=O)c3cc(NC(=O)c4cscn4)cn3C)cn2C)nc1C(=O)NCCCN(C)C`, 2.77% (active).
`CC(=O)OC[C@@]1(C)C2CC[C@]3(C)C(CC=C4C5CC(C)(C)CC[C@]5(C(=O)Nc5ccc(C)cc5)CC[C@]43C)[C@@]2(C)C[C@@H](OC(C)=O)[C@@H]1OC(C)=O` (some centres undefined): the growth is 40.3%.
Same read-out and setting: the result for `O=C1CC(Sc2n[nH]c(-c3ccncc3)n2)C(=O)N1c1ccc(Br)cc1` (centres undefined) reads 105%; that for `COc1cc2c3c(n(CCCN4CCC[C@@H]4CO)c(=O)c2cc1OC)-c1cc2c(cc1C3=O)OCO2`, -76.8% (active).
Same read-out and setting: to `C=C1CCC2C3(C)COC(c4ccc(F)cc4)OC3CCC2(C)C1C/C=C1/C(=O)OCC1O` (centres undefined) belongs -61.5% (active); to `Cc1sc(C(NC(=O)OCCn2c([N+](=O)[O-])cnc2C)C(F)(F)Cl)nc1-c1ccc(OC(F)(F)F)cc1` (centres undefined), -65.9% (active).
On the same count and under the same terms, the result for `CC1[C@H]2[C@H](C[C@H]3[C@@H]4CC=C5c6sc(Nc7ccccc7F)nc6CC[C@]5(C)[C@H]4CC[C@@]32C)O[C@]12CC[C@@H](C)CO2` (some centres undefined) reads -83.4% (active); that for `O=C(c1ccccc1)c1ccc2nc(-c3cccc(Cl)c3)[nH]c2c1`, 103%; that for `OCNc1ccc(-n2cnc3cc(-c4ccc(O)cc4)ccc32)cc1C(F)(F)F`, 16%.
In the case of `CCOC(=O)C(N=Nc1ccc(S(=O)(=O)N=C(N)N)cc1)C(C)=O` (centres undefined), the growth is 104%.
Still for that read-out and setting: the result for `CCOC(=O)/C=C/c1cccc2c1C(=O)NC(C)(c1cc3cc(Cl)ccc3oc1=O)N2` (centres undefined) reads 39.1%; that for `C#CCOc1cc(N(CC)CC)ccc1C(C(=O)NC(C)(C)C)N(C(=O)C1CCc2cc(F)ccc2O1)c1ccc(Br)cc1` (centres undefined), 89.3%.
For the compound `CCCCCCCCc1ccc(C(=O)Nc2ccc(C)cc2C(=O)O)cc1C`, the growth is 93.2%.
The same measure, in the same setting: the result for `C#CCOc1cc(N(CC)CC)ccc1C(C(=O)NC(C)(C)C)N(C(=O)C1CCc2cc(F)ccc2O1)c1ccc(F)c(Cl)c1` (centres undefined) reads 69%; that for `CCOC(=O)C1=C(N)N(c2ccccc2)C2=C(C(=O)CC(C)(C)C2)C1c1ccc([N+](=O)[O-])cc1` (centres undefined), 103%; that for `C=C1CC[C@@H]2[C@]3(C)COC(c4ccccc4)O[C@@H]3CC[C@@]2(C)[C@@H]1C/C=C1/C(=O)OCC1OC(C)=O` (some centres undefined), -64.9% (active).
The same measure, in the same setting: the result for `C#C[C@]1(O)CC[C@H]2[C@@H]3CC=C4c5sc(-c6ccc([N+](=O)[O-])cc6)nc5CC[C@]4(C)[C@H]3CC[C@@]21C` reads 11.3%; that for `CN1CCN(/C(=N\c2sc(-c3ccccc3)nc2-c2ccccc2)c2ccccc2)CC1`, 97.6%; that for `N=C1N=C(SCc2nc3ccccc3[nH]2)NC(=O)/C1=C/c1ccc(Cl)cc1`, 102%.
The same measure, in the same setting: the result for `C/C(=N\N=C1/C(=O)Nc2ccc(Cl)cc21)c1ccc2c(c1)Nc1ccccc1S2` reads -15.6% (active).
With `Cc1cccc(NC(=O)CN2CCN(c3ncnc4c3cnn4-c3ccccc3)CC2)c1`, the growth was 96%.
Same read-out and setting: the result for `CN(C)CCOc1ccc(C(=O)C2[C@H](c3ccc(Cl)cc3)[C@@H](c3ccccc3)NC23C(=O)Nc2ccccc23)cc1` (some centres undefined) reads 88.1%.
The same measure, in the same setting: to `COc1ccc2[nH]cc(-c3nnc(N)nc3-c3cn(C)c4ncc(Br)cc34)c2c1` belongs 75.8%.
